The panel holds about 79,000 compounds, 15% with a hit somewhere; the sample as a whole holds those more often. Calls of active or inactive are those of the source. Cut-off read from the data, not from the text of the source: active = growth inhibition above about 70%; inactive = the rest.
Test: NCI Yeast Anticancer Drug Screen. Data for the rad50EPP+ strain (AID 151);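 note: 0% = growth of vehicle-treated control cultures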
Conditions: S. cerevisiae rad50 mutant strain, at 100.0 µM, stronger effect = higher value
Method in brief: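 Measured: growth inhibition of rad50EPP+ yeast. Reference: vehicle-treated controls. Screen uses strains with defined genetic alterations in DNA damage repair or cell cycle control.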

Q: Which growth inhibition does the source give for `CCN(CC)CC[n+]1ccc2c(C)c3[nH]c4ccc(O)cc4c3c(C)c2c1` here?
A: 91% (active)

Q: Which growth inhibition does the source give for `O=[n+]1c2ccc(Cl)cc2n([O-])c2ccc(Cl)cc21` here?
A: 74% (active)

Q: For `CCOP(=O)(OCC)C(Cc1ccccc1)N=C(c1ccccc1)c1ccccc1` (centres undefined), which growth inhibition is on record?
A: 94% (active)

Q: Which growth inhibition does the source give for `CC[C@@]1(O)C(=O)OCc2c1cc1n(c2=O)Cc2cc3c(N)cccc3nc2-1` here?
A: 52% (inactive)

Q: With `COC1C=COC2(C)Oc3c(C)c(O)c4c(c3C2=O)/C(=N/C2CCC(O)OC2C)C=C(NC(=O)/C(C)=C\C(=O)C2CC2C(O)C(C)C(O)C(C)C(OC(C)=O)C1C)C4=O` (centres undefined) as the molecule, how does the growth inhibition read?
A: -6% (inactive)

Q: For `COc1cc2c(c(OC)c1OC)-c1c(cc3c(c1OC)OCO3)CC(C)C(C)(O)C2OC(=O)c1ccccc1` (centres undefined), which growth inhibition is on record?
A: 5% (inactive)

Q: For `O=c1ssc2ncccc12`, which growth inhibition is on record?
A: 97% (active)

Q: With `O=C1C2C(C(=O)N1c1ccc(OCc3ccccc3)cc1)C1c3ccccc3C2C2CCCCN21` (centres undefined) as the molecule, how does the growth inhibition read?
A: 6% (inactive)

Q: With `COc1ccc(-c2cn(-c3ccc(I)cc3)c3ncnc(N)c23)cc1` as the molecule, how does the growth inhibition read?
A: 6% (inactive)

Q: With `CCOC(=O)C(NC(=O)c1ccccc1)(N1CCN(c2cc3c(cc2F)c(=O)c(C(=O)O)cn3C2CC2)CC1)C(F)(F)F` (centres undefined) as the molecule, how does the growth inhibition read?
A: 14% (inactive)

Q: Which growth inhibition does the source give for `C/C(=N\O)C1CC2C=C(C#N)C1N(Cc1ccccc1)C2` (centres undefined) here?
A: 19% (inactive)

Q: With `CC/C(=C(\c1ccccc1)c1ccc(OCCN(C)C)cc1)c1ccccc1` as the molecule, how does the growth inhibition read?
A: 97% (active)

Q: With `COc1ccccc1N=NC(C(=O)c1ccccc1)C(=O)c1ccccc1` as the molecule, how does the growth inhibition read?
A: 62% (inactive)

Q: With `CC(O)C(O)C(O)C(/C=N\Nc1ccccc1)=N/Nc1ccccc1` (centres undefined) as the molecule, how does the growth inhibition read?
A: 50% (inactive)

Reference: PubChem BioAssay (NCI)
